Rows were chosen to be rich in hits. Some 12% of all compounds tested hit in one or more screens of this group.
JMJD2A Tudor inh: inhibitors of human JMJD2A Tudor domain | O75164 | AlphaScreen JMJD2A-Tudor / H3K4me3 peptide binding | Potency, µM (top dose mostly 114 µM), without a hit: at the highest dose activity change, negative = inhibition, hits mostly inhibitors | 390,000 compounds, 4.4% hits | AID 504339; also: % is scaled to controls: 0 for no effect and ±100 for the full control effect; nearly all actives have a fitted effect of over 50% in size
BAZ2B block: BAZ2B (human) inhibition; Q9UIF8; 360,000 compounds, 4.4% hits; AlphaScreen BAZ2B-H3K14Ac peptide displacement; Potency, µM (top dose mostly 114 µM), without a hit: top-dose activity change, negative = inhibition, actives largely listed as inhibitors; also: % is scaled to controls: 0 for no effect and ±100 for the full control effect; nearly all actives have a fitted effect of over 60% in size
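AlphaScreen displacement: compounds (up to 110uM) incubated 30 min at room temperature with a preformed 50 nM BAZ2B/50 nM biotinylated H3K14Ac peptide complex in PBS pH 7.4 with Tween-20. Donor and acceptor beads at 10 ug/mL final added, 20 min light-protected before reading.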
L3MBTL1 inh: inhibitors of human L3MBTL1. Potency, µM (series often up to 57.1 µM), for the others: at the top dose activity, negative = inhibition, usual class: inhibitors. AlphaScreen L3MBTL1–H3K9me1 peptide binding. 230,000 compounds, 0.66% hits. AID 485360; also: % is scaled to controls: 0 for no effect and ±100 for the full control effect; nearly all actives have a fitted effect of over 60% in size
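Displacement of a biotinylated histone H3(1-15) peptide monomethylated at Lys9 (75 nM) from L3MBTL1 (50 nM) was measured by AlphaScreen after a 30 min room-temperature compound incubation; cefsulodin titration served as intraplate control.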
G9a inh: G9a (human) methyltransferase inhibition; G9a H3K9 monomethylation, AlphaScreen, 2 h; Potency, µM (titrated, usually from 102 µM), for the others: at the top dose activity, negative = inhibition, actives largely listed as inhibitors; 350,000 compounds, 8.8% hits; AID 504332; also: % is scaled to controls: 0 for no effect and ±100 for the full control effect; nearly all actives have a fitted effect of over 75% in size
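Methyltransferase reactions run at room temperature for 2 h (20 nM enzyme, 500 nM biotin-H3K9 peptide, 20 uM SAM) after a 15 min compound preincubation; product detected by AlphaScreen beads and anti-H3K9me1 antibody.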
HP1b chromo inh: blocks HP1-beta chromodomain binding to methylated histone tails | Potency, µM (series often up to 114 µM), inactives show top-dose activity change, negative = inhibition, usual class: inhibitors | 390,000 compounds, 0.56% hits | P83916 | AID 540317 | AlphaScreen HP1-beta / biotin-H3K9me3 peptide binding; also: nearly all actives have a fitted effect of over 70% in size
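Compound inhibition of the preformed complex between 50 nM HP1-beta and 50 nM biotinylated H3K9me3 peptide was read by AlphaScreen. Buffer was PBS pH 7.4 with 0.01% Tween-20. Incubations ran 30 min at room temperature, with 10 ug/mL donor/acceptor beads.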
Sfp PPTase inh: Sfp phosphopantetheinyl transferase inhibition | Biochemical Sfp PPTase activity, qHTS | Q9F4F7 | 310,000 compounds, 3.5% hits | Potency, µM, inactives show largest response in the series, negative = inhibition, hits mostly inhibitors;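 also: the enzyme is Sfp with the accession as filed and its product quenches rhodamine fluorescence; 0% = enzyme reaction without inhibitor and -100% = no enzyme wells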
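Fluorescence-quenching assay with 15 nM Sfp, 5 uM rhodamine-CoA and 12.5 uM BHQ-2-labelled ybbR peptide in pH 7.6 Hepes/MgCl2 buffer. Enzyme was pre-incubated with compound for 15 min at room temperature. Rate was taken from the 30-min fluorescence change (525/598 nm).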
The depositor's hits bear a star; ? = inconclusive; · = not tested or not shown; [ ] = remark or other dose. Calls follow the shape of the dose curve; as a rule, active = well fitted curve in the direction sought with a large enough effect; inconclusive = small, poorly fitted or top-dose-only effect, or another doubt; inactive = no such curve, though single readings can be large; an effect the other way counts as inactive or inconclusive. Potency is read from the fitted curve at half-maximal effect.

SMILES | JMJD2A Tudor inh | BAZ2B block | L3MBTL1 inh | G9a inh | HP1b chromo inh | Sfp PPTase inh
CCc1ccc(C2=NNC(=Nc3cccc(S(=O)(=O)N(C)C)c3)SC2)cc1 | -22% | -36% | -14% | 1%[59 µM] | 4% | 71µM*
O=[N+]([O-])c1cccnc1N1CCCCC1 | ? | -28% | -10% | 6% | -10% | 16%
Cc1c(C)n(Cc2ccccc2)c2ccc(C(=O)NCCN3CCOCC3)cc12 | ? | ? | · | ? | 7% | 0%
Cc1ccc(-c2noc(C3CCN(S(=O)(=O)c4ccc5c(c4)OCCO5)CC3)n2)o1 | -13% | -6% | -3% | 16µM* | 5% | 8%
COCC1CCN(C(=O)c2cc(COc3ccc4ncccc4c3)on2)CC1 | 16µM* | -1% | -1% | · | 0% | 13%
O=C(c1ccccc1)c1nn(-c2ccccc2)c2nnc(Cc3ccccc3)c(=O)n12 | ? | -25% | -16% | 10µM* | 8% | 1%
Cc1nc2c(C)cccn2c1/C(O)=C1\C(=O)C(=O)N(CCN(C)C)C1c1ccccc1 (configuration not stated) | -5% | -1% | -2% | 6%[12.7 µM] | 14% | -1%
S=C1NC=NC2N=CNC12 (configuration not stated) | · | · | · | 22µM* | · | 14µM*

High-throughput results (PubChem BioAssay)
